# Results filed as inconclusive are left out. Active and inactive are the calls of the source. Calls come from the whole dose curve; as a rule, active = well fitted curve in either direction with a large enough effect (not every such curve was filed as active); inconclusive = small, poorly fitted or top-dose-only effect, or another doubt; inactive = flat fitted curve, though single readings scatter. Starred links: 1 amine or outer side, 2 acyl side, 3 side chain; linkers in the order of their positions; H or OH if unused. Positions of bridges follow the written chain, without caps; N, C: chain ends. Non-standard residues stand in square brackets, D forms with d. Residues, ends and D or L forms follow the SMILES beside them. *: point of attachment. X1 = NC1=N[C@@H](O)C[C@@H]([C@@H](N[*:1])C(=O)[*:2])N1; ΔAla(Z-3-ureido) = NC(=O)N/C=C(\N)C(=O)O; β3hOrn = NCCC[C@H](N)CC(=O)*; Dap = NC[C@H](N)C(=O)O
# Experiment: Stat Signaling Pathway (AID 446);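 note: ME-180 cervical cancer cells given 40 pM IL-6 alongside compound; SIE-controlled beta-lactamase reporter measured as 460/530 nm FRET emission ratio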
# Conditions: ME-180 SIE beta-lactamase reporter, IL-6 stimulated, 5 h; series mostly up to 17.2 µM; activity, negative = inhibition: at the top concentration
# Summary of the method: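 ME-180 SIE-bla cells; overnight plating; cpd + IL-6 40 pM, 5 h, 37 C; LiveBLAzer 2.5 h RT; 460/530 nm emission ratio. Normalized to 300 pM IL-6 and 125 nM JAK inhibitor controls.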
# % is set by controls: 0 for no effect and ±100 for the full control effect.
row,Compound,"activity, negative = inhibition"
1,CC[C@]1(c2ccccc2)NC(=O)N(C)C1=O,2.72% (inactive)
2,CN1CCO[C@H](c2ccccc2)c2ccccc2C1,-4.86% (inactive)
3,C[C@H](CCC(=O)O)[C@H]1CC[C@@H]2[C@@H]3[C@@H](O)C[C@H]4C[C@@H](O)CC[C@@]4(C)[C@H]3CC[C@@]21C,5.35% (inactive)
4,C=CCO[C@@H](Cn1ccnc1)c1ccc(Cl)cc1Cl,-1.43% (inactive)
5,CN(C/C=C\c1ccccc1)Cc1cccc2ccccc12,-2.2% (inactive)
6,CC(C)(CO)[C@H](O)C(=O)NCCC(=O)O,-9.33% (inactive)
7,C[N+]1(C)CC[C@@H](OC(=O)[C@@](O)(c2ccccc2)C2CCCC2)C1,-2.42% (inactive)
8,CCN(CCCCOC(=O)c1ccc(OC)c(OC)c1)[C@@H](C)Cc1ccc(OC)cc1,11.2% (inactive)
9,O=C(O)c1cc2ccccc2c(Cc2cc3ccccc3c(C(=O)O)c2O)c1O (tested in a mixture with another compound),-4.94% (inactive)
10,C[C@H](NCCC(c1ccccc1)c1ccccc1)c1ccccc1,4.11% (inactive)
11,C[C@H](C(=O)O)c1cccc(Oc2ccccc2)c1,0.77% (inactive)
12,NCCC[C@H](N)CC(=O)N[C@H]1CNC(=O)[C@@H]([C@@H]2C[C@H](O)N=C(N)N2)NC(=O)/C(=C/NC(N)=O)NC(=O)[C@@H](CO)NC(=O)[C@@H](CO)NC1=O (β3hOrn-[Dap][dS][dS][ΔAla(Z-3-ureido)][X1]; lactam 1-C),-3.79% (inactive)
13,CC1(C)[C@@H](OC(=O)CCC(=O)O)CC[C@@]2(C)[C@H]1CC[C@@]1(C)[C@H]2C(=O)C=C2[C@H]3C[C@](C)(C(=O)O)CC[C@]3(C)CC[C@@]21C,-1.83% (inactive)
